We go through seven compounds from PubChem BioAssay (EPA / NIEHS).

Common to all, as to details: mRNA level, 48 h; actives raise or lower the signal
Read-out in assay [1]: Tumor necrosis factor receptor superfamily member 6 (Homo sapiens) (UniProt P25445)
In words: LTEA_HepaRG_FAS: Life Technologies and Expression Analysis (LTEA) Assay for Fas cell surface death receptor (FAS) using HepaRG (AID 2283447). An outline of the steps: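 FAS transcript level was measured by TaqMan qRT-PCR against three housekeeping genes after 48 h chemical exposure. Cells were HepaRG, 0.5% DMSO vehicle, with a top concentration of 100 uM and half-log dilutions over eight points, in duplicate.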

Read-out in assay [2]: Fatty acid synthase (Homo sapiens) (UniProt P49327)
The assay can be described thus: LTEA_HepaRG_FASN: Life Technologies and Expression Analysis (LTEA) Assay for Fatty Acid Synthase (FASN) using HepaRG (AID 2283448). An outline of the steps:
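Cells were plated, cultured 48 h, switched to serum-free induction medium, then dosed in duplicate (max 100 uM, half-log dilutions, 0.5% DMSO) for 48 h. RNA was then isolated and FASN quantified by qRT-PCR.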

Read-out in assay [3]: Cyclin D2 (CCND2), CCND2 (gene 894)
In words: LTEA_HepaRG_CCND2: Life Technologies and Expression Analysis (LTEA) Assay for Cyclin D2 (CCND2) using HepaRG (AID 2283449). An outline of the steps: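 CCND2 transcript levels, quantified by qRT-PCR and normalised to three housekeeping genes, were fitted bidirectionally against 0.5% DMSO. HepaRG cultures were dosed 48 h in duplicate with an 8-point half-log series up to 100 uM.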

Read-out in assay [4]: Cyclin Dependent Kinase Inhibitor 1A (CDKN1A), CDKN1A (gene 1026)
The assay can be described thus: LTEA_HepaRG_CDKN1A: Life Technologies and Expression Analysis (LTEA) Assay for Cyclin Dependent Kinase Inhibitor 1A (CDKN1A) using HepaRG (AID 2283450). The method, boiled down:
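Read-out is CDKN1A mRNA by TaqMan qRT-PCR, normalized to three housekeeping genes and fitted in both directions against the DMSO baseline. Human HepaRG cells were treated 48 h with test chemicals up to 100 uM in half-log steps, 0.5% DMSO.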

Read-out in assay [5]: Cyclin D1 (CCND1), CCND1 (gene 595)
In words: LTEA_HepaRG_CCND1: Life Technologies and Expression Analysis (LTEA) Assay for Cyclin D1 (CCND1) using HepaRG (AID 2283451).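 For AC50: differentiated human HepaRG liver cells in serum-free induction medium; TaqMan qRT-PCR transcript level normalised to ACTB GAPDH and POLR2A housekeeping genes.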 The method, boiled down: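 HepaRG plated 48 h, medium switched to serum-free induction medium, chemicals added in duplicate (top 100 uM, half-log steps, 0.5% DMSO) for 48 h, cells lysed, RNA measured by TaqMan qRT-PCR.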

Read-out in assay [6]: catalase (CAT), CAT (gene 847)
The assay can be described thus: LTEA_HepaRG_CAT: Life Technologies and Expression Analysis (LTEA) Assay for catalase (CAT) using HepaRG (AID 2283452). The method, boiled down:
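Expression of CAT was quantified by TaqMan qRT-PCR with ACTB/GAPDH/POLR2A normalization after 48 h chemical exposure of HepaRG. Eight-point half-log series, top 100 uM, in 0.5% DMSO; gain or loss fitted against vehicle.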

Read-out in assay [7]: flavin-containing dimethylaniline monooxygenases 3 (FMO3), FMO3 (gene 2328)
In words: LTEA_HepaRG_FMO3: Life Technologies and Expression Analysis (LTEA) Assay for flavin-containing dimethylaniline monooxygenases 3 (FMO3) using HepaRG (AID 2283453).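 For AC50: differentiated human HepaRG liver cells in serum-free induction medium.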 An outline of the steps: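 FMO3 transcript quantified by TaqMan qRT-PCR against three housekeeping genes after 48 h chemical exposure of HepaRG cells. Eight-point half-log series, top 100 uM, 0.5% DMSO vehicle; phenobarbital 1mM induction control; up- or down-regulation fitted.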

Read-out in assay [8]: Cytochrome P450 (CYP1A1), CYP1A1 (gene 1543)
The assay can be described thus: LTEA_HepaRG_CYP1A1: Life Technologies and Expression Analysis (LTEA) Assay for Cytochrome P450 (CYP1A1) using HepaRG (AID 2283454). The method, boiled down: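 HepaRG, 48 h post-plating switched to serum-free induction medium; 8-pt conc-response (top 100 uM, half-log, 0.5% DMSO), duplicates, 48 h. Lysis in RLT, TaqMan qRT-PCR for CYP1A1; gain or loss vs DMSO.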

Read-out in assay [9]: Forkhead box O1 (FOXO1), FOXO1 (gene 2308)
The assay can be described thus: LTEA_HepaRG_FOXO1: Life Technologies and Expression Analysis (LTEA) Assay for Forkhead box O1 (FOXO1) using HepaRG (AID 2283456). The method, boiled down:
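FOXO1 transcript quantified by qRT-PCR after 48 h chemical exposure (top 100 uM, half-log steps, 0.5% DMSO) of HepaRG cells, housekeeping-normalized (ACTB/GAPDH/POLR2A). Changes fitted in both directions relative to vehicle.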

Read-out in assay [10]: growth arrest and DNA damage 45 (GADD45A), GADD45A (gene 1647)
The assay can be described thus: LTEA_HepaRG_GADD45A: Life Technologies and Expression Analysis (LTEA) Assay for growth arrest and DNA damage 45 (GADD45A) using HepaRG (AID 2283458). An outline of the steps:
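Transcript induction or loss, quantified by TaqMan qRT-PCR against three housekeeping genes, is the read-out. HepaRG cells received chemicals for 48 h across eight half-log concentrations from 100 uM in 0.5% DMSO; gain and loss fitted relative to DMSO.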

Read-out in assay [11]: Forkhead box O3 (FOXO3), FOXO3 (gene 2309)
The assay can be described thus: LTEA_HepaRG_FOXO3: Life Technologies and Expression Analysis (LTEA) Assay for Forkhead box O3 (FOXO3) using HepaRG (AID 2283459). The method, boiled down: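 FOXO3 transcript measured by qRT-PCR (normalized to ACTB, GAPDH, POLR2A) after 48 h exposure of HepaRG cells in serum-free induction medium. Duplicates, eight half-log concentrations up to 100 uM, 0.5% DMSO; gain or loss fitted against DMSO.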

Read-out in assay [12]: ABC Transporter (ABCB1), ABCB1 (gene 5243)
The assay can be described thus: LTEA_HepaRG_ABCB1: Life Technologies and Expression Analysis (LTEA) Assay for ABC Transporter (ABCB1) using HepaRG (AID 2283460). An outline of the steps: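 ABCB1 transcript level measured by TaqMan qRT-PCR against three housekeeping genes after 48 h chemical exposure of differentiated HepaRG cells. Top concentration 100 uM, half-log steps, eight points, 0.5% DMSO vehicle; bidirectional fit relative to DMSO.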

Read-out in assay [13]: growth arrest and DNA damage 45 (GADD45B), GADD45B (gene 4616)
In words: LTEA_HepaRG_GADD45B: Life Technologies and Expression Analysis (LTEA) Assay for growth arrest and DNA damage 45 (GADD45B) using HepaRG (AID 2283461). An outline of the steps: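 HepaRG, ~100,000 cells/well, 48 h plating; serum-free induction medium; cpd 100 uM top, half-log x8, 0.5% DMSO, duplicate, 48 h; lysis in RLT, RNA isolation, qRT-PCR; norm ACTB/GAPDH/POLR2A; bidirectional fit vs DMSO.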

Read-out in assay [14]: ABC Transporter (ABCC3), ABCC3 (gene 8714)
The assay can be described thus: LTEA_HepaRG_ABCC3: Life Technologies and Expression Analysis (LTEA) Assay for ABC Transporter (ABCC3) using HepaRG (AID 2283462). The method, boiled down: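 Human HepaRG, 48 h dosing, 8-pt half-log series from 100 uM, 0.5% DMSO vehicle, duplicates. ABCC3 mRNA by TaqMan qRT-PCR, housekeeping-normalized; bidirectional curve fit vs DMSO.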

Read-out in assay [15]: ABC Transporter (ABCB11), ABCB11 (gene 8647)
The assay can be described thus: LTEA_HepaRG_ABCB11: Life Technologies and Expression Analysis (LTEA) Assay for ABC Transporter (ABCB11) using HepaRG (AID 2283463). An outline of the steps:
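ABCB11 transcript levels quantified by TaqMan qRT-PCR against three housekeeping genes after 48 h chemical exposure of HepaRG cultures. Concentrations up to 100 uM in half-log steps, 0.5% DMSO vehicle; both induction and suppression scored.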

Read-out in assay [16]: ABC Transporter (ABCC2), ABCC2 (gene 1244)
The assay can be described thus: LTEA_HepaRG_ABCC2: Life Technologies and Expression Analysis (LTEA) Assay for ABC Transporter (ABCC2) using HepaRG (AID 2283464). An outline of the steps:
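HepaRG, 48 h post-plating; serum-free induction medium; cpd 8-pt, 100 uM top, half-log, 0.5% DMSO, duplicate, 48 h. Readout: ABCC2 mRNA by qRT-PCR, norm. ACTB/GAPDH/POLR2A. Bidirectional fit vs DMSO baseline.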

Read-out in assay [17]: Broad substrate specificity ATP-binding cassette transporter ABCG2 (Homo sapiens) (UniProt Q9UNQ0)
The assay can be described thus: LTEA_HepaRG_ABCG2: Life Technologies and Expression Analysis (LTEA) Assay for ABC Transporter (ABCG2) using HepaRG (AID 2283465). The method, boiled down: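 ABCG2 transcript was quantified by TaqMan qRT-PCR against three housekeeping genes in HepaRG cells. Cells were treated in duplicate for 48 h across an 8-point half-log series up to 100 uM, with 0.5% DMSO vehicle. Gain or loss versus DMSO was fit.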

Read-out in assay [18]: CFLAR gene, CFLAR (gene 8837)
In words: LTEA_HepaRG_CFLAR: Life Technologies and Expression Analysis (LTEA) Assay for CFLAR gene using HepaRG (AID 2283455). The method, boiled down:
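Transcript level by qRT-PCR (normalized to ACTB, GAPDH and POLR2A) after 48 h chemical exposure of HepaRG cells, top concentration 100 uM with half-log steps, 0.5% DMSO vehicle, duplicates; fitted bidirectionally against DMSO baseline.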

The structures appear in SMILES notation. Active and inactive are the calls of the source. Rule for the calls: active = hit-call score of the fitted dose curve at least 0.9, where 1 is the maximum; inactive = score below 0.9.

Sequence of Broad substrate specificity ATP-binding cassette transporter ABCG2 (Homo sapiens) (Q9UNQ0 whole entry, looked up): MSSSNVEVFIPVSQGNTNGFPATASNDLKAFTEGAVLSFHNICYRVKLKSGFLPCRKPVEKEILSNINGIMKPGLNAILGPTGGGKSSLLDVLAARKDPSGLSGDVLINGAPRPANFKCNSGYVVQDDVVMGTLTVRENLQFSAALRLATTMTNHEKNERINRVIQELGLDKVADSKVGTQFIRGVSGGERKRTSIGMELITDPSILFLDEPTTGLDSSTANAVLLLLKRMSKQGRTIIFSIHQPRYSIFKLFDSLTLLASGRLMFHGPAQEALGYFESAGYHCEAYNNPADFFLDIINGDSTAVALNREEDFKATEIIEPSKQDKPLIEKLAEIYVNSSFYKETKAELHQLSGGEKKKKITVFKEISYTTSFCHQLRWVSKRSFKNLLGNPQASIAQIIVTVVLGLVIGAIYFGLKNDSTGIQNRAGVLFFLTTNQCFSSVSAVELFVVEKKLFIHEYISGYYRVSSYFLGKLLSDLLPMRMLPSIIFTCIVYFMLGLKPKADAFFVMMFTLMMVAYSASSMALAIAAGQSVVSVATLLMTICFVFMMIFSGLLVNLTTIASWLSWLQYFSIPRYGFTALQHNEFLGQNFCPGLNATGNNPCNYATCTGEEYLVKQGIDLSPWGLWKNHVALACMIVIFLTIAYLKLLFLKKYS
Sequence of Fatty acid synthase (Homo sapiens) (P49327 whole entry, looked up): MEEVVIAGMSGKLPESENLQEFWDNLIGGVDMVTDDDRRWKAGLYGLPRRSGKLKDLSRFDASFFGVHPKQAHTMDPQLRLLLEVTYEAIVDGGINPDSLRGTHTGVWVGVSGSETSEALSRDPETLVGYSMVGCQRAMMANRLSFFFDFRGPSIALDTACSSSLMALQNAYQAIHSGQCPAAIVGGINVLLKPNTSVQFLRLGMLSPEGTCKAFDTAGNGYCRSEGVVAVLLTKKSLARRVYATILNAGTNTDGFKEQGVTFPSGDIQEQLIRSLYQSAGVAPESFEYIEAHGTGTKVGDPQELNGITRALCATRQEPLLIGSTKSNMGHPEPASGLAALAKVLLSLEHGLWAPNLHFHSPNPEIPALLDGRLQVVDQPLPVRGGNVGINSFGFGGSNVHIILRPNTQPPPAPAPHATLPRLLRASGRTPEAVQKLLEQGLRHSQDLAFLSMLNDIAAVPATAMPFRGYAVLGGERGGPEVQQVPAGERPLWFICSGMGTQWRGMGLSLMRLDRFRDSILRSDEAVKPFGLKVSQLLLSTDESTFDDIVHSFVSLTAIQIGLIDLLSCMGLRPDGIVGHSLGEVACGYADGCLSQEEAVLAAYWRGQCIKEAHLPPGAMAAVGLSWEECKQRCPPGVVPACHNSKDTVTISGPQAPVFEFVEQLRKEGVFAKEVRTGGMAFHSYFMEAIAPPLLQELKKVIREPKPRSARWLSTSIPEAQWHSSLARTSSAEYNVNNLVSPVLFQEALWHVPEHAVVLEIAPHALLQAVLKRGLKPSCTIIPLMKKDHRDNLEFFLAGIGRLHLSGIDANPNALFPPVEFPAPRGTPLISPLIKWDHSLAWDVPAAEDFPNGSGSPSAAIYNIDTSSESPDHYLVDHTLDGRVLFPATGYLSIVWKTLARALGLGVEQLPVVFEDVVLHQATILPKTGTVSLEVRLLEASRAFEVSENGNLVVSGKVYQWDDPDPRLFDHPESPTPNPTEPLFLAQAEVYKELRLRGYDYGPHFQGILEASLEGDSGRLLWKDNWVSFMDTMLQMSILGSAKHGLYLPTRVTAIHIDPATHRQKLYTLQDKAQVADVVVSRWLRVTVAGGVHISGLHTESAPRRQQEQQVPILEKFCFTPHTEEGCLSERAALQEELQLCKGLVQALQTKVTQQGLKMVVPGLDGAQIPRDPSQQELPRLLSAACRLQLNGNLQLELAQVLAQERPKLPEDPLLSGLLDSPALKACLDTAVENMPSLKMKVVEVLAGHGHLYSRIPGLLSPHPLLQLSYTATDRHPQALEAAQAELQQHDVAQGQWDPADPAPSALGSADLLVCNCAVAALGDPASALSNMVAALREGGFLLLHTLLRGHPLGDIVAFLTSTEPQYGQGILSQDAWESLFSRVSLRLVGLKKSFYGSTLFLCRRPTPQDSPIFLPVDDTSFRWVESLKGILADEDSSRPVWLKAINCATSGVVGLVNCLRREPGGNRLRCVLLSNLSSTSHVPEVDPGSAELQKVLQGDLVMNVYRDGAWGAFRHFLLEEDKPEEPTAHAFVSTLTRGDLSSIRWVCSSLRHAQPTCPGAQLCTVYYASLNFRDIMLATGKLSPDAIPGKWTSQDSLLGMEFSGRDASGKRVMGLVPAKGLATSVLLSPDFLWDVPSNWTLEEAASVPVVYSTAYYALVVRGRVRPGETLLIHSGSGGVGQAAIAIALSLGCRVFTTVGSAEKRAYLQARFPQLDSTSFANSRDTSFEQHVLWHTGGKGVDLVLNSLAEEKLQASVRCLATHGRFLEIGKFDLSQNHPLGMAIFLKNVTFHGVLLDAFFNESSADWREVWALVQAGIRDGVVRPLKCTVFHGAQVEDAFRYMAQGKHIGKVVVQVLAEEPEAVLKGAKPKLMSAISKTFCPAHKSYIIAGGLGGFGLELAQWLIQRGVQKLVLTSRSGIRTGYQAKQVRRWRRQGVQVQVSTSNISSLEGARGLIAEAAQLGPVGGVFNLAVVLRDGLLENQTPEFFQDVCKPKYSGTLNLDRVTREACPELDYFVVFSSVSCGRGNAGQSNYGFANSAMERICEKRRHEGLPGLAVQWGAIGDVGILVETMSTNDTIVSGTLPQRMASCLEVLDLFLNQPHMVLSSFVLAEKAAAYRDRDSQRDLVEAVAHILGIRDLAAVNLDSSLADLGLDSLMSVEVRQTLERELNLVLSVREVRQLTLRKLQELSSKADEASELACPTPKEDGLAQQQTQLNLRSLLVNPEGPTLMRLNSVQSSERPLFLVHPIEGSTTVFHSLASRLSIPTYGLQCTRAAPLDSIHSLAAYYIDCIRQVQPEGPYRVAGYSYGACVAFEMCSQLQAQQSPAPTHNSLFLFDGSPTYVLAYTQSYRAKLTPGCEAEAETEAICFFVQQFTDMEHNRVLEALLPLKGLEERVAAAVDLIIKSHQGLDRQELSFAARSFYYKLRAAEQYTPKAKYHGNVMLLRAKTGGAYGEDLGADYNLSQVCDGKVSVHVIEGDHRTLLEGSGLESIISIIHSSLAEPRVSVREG

As for `NS(=O)(=O)c1cc2c(cc1Cl)NCNS2(=O)=O`, the compound was classed as inactive in [1], in assay [2], in [3], in assay [4], in assay [5] and in assay [6]. For the same compound, the call in [7], in [8], in assay [9], in [10], in [11] and in assay [12] was inactive. For the same compound, the outcome in [13], in assay [14], in assay [15], in assay [16] and in assay [17] was inactive.
On to `Cc1ccc(C)c(C)c1`, for which the call in [1], in assay [2], in [3], in assay [4], in [6] and in assay [7] was inactive. Further, the compound was called inactive in assay [8], in assay [18], in [9], in [10], in assay [11] and in assay [12]. In addition, the call in assay [13], in assay [14], in assay [15], in assay [16] and in [17] was inactive.
In the case of `COc1cc(S(=O)(=O)O)c(C)cc1N=Nc1c(O)ccc2cc(S(=O)(=O)O)ccc12`, the call in [1], in assay [2], in [3], in [4], in assay [5] and in [6] was inactive. Also, the compound was called inactive in [7], in [18], in [9], in assay [10], in [12] and in [13]. Further, the call in assay [14], in [15], in assay [16] and in assay [17] was inactive.
On to `Cc1cccc([N+](=O)[O-])c1C`, for which the compound was called inactive in assay [1], in assay [2], in [3], in assay [4], in [5] and in assay [6]. The compound was called inactive in assay [7], in assay [8], in [9], in assay [10], in [11] and in [12]. Also, the outcome in [13], in assay [14], in assay [15], in [16] and in assay [17] was inactive.
What is called AC50 is the concentration at which the activity in the assay is half-maximal. As for `O=C(N[C@@H](Cc1ccccc1)[C@@H](O)C(=O)N1C[C@@H](O)[C@@H](O)C1)c1cc2cc(Cl)ccc2[nH]1`, the call in assay [1], in assay [2], in assay [3], in assay [5], in assay [6] and in assay [7] was inactive. In addition, the call in [18], in assay [9], in assay [10], in assay [13], in assay [14] and in [16] was inactive. The AC50 was 63100 nM (active) in assay [4], 50000 nM (active) in assay [8], 9920 nM (active) in assay [12] and 50000 nM (active) in assay [17].
On to `COCCOCCOC`, for which the AC50 in assay [1] is 382 nM (active); in assay [8], 1220 nM (active); in [9] it was 2220 nM (active); in assay [10], 998 nM (active); in assay [11], 9920 nM (active); in assay [12], 2830 nM (active). Moreover, the figures for the AC50 in assay [15] and in assay [17] were 922 nM (active) and 1370 nM (active), respectively. Further, the call in assay [2], in [3], in [4], in assay [5], in assay [6] and in [7] was inactive. Also, the compound was classed as inactive in assay [13], in assay [14] and in assay [16].
As to `O=C(OCCCCCOC(=O)c1ccccc1)c1ccccc1`, the AC50 was 1080 nM (active) in [1]; 2480 nM (active) in [3]; 2780 nM (active) in [5]; 503 nM (active) in assay [7]; 1180 nM (active) in [8]; 1190 nM (active) in [9]. Moreover, the AC50 in assay [10] was 2130 nM (active); in assay [11] it was 140 nM (active); in assay [12], 270 nM (active); in [14], 12700 nM (active); in [15], 572 nM (active); in assay [17], 773 nM (active). Besides, the call in [2], in [4], in assay [6] and in [13] was inactive.
